Screening data (PubChem BioAssay)
Lassa entry inh: qHTS for Inhibitors of binding or entry into cells for Lassa Virus. Lassa virus pseudotype entry inhibition, cell reporter. Potency, µM (highest dose often 37.9 µM), for inactives: top-dose activity change, negative = inhibition, usual class: inhibitors. 1.2% of 300,000 active. AID 540256, 2011; calls by dose curve; tested in HEK293 cells; further: potency means the concentration at half of the fitted maximal effect; on the % scale 0 is the no-effect control and ±100 the full control effect; nearly all actives have a fitted effect of over 50% in size
MARV entry inh: qHTS for inhibitors of binding or entry into cells for Marburg Virus; Marburg virus pseudotyped entry inhibition, cell reporter; Potency, µM (highest dose often 37.8 µM), for inactives: top-dose activity change, negative = inhibition, usual class: inhibitors; 1.8% of 300,000 active; calls by dose curve; tested in HEK293 cells; further: potency means the concentration at half of the fitted maximal effect; on the % scale 0 is the no-effect control and ±100 the full control effect
CHX counter: Cycloheximide Counterscreen for Small Molecule Inhibitors of Shiga Toxin; cell reporter, cycloheximide protein synthesis inhibition counterscreen; max response, %; 12% of 300,000 active; AID 2314, 2010; in the data active means max response mostly above about 13%, no sharp cut-off; inactive means mostly below about 14%; further: read at 38.3 µM for the half of the compounds with a filed dose; 0% is about no effect
Shiga toxin inh: A qHTS for Small Molecule Inhibitors of Shiga Toxin | Vero cells, Shiga toxin protein synthesis inhibition reporter | 9.2% of 290,000 active | inhibition, % at 38.7 µM; in the data active means inhibition mostly above about 28%, no sharp cut-off; inactive means mostly below about 43%; further: 0% is about no effect
An asterisk follows results filed as active; ? = inconclusive; nt = not tested or not shown; ! = repeats disagree; [ ] = dose if it differs, or a comment. Compounds with a hit are over-represented: about 12% of the library has one in this group of screens.

SMILES	Lassa entry inh	MARV entry inh	CHX counter	Shiga toxin inh
O=C(NCc1cccnc1)C(=O)N/N=C/c1ccc([N+](=O)[O-])cc1	0%[46.1 µM]	22%[46.1 µM]	4	-3
O=C(CCc1nc2ccccc2s1)NC1CCOC1=O (configuration not stated)	nt	2%	5	13
Cc1cc(C)c2nc(Cl)c(CN(Cc3ccco3)C(=O)Nc3ccccc3C)cc2c1	?	?	10	14
CC(=O)N1CCc2cc(S(=O)(=O)CCC(=O)N3CCN(c4ccccn4)CC3)ccc21	2%	?	3	-5
CC(C)c1nnc(NC(=O)c2cccc(NC(=O)C(F)(F)F)c2)s1	-8%[46.1 µM]	?	47*	84*
Cc1ccc(S(=O)(=O)CCC(=O)N(C)C2CCCCC2)cc1	-2%	17%	13*	26
O=C(CF)N(O)c1ccc(C=Cc2ccccc2)cc1	1.1µM*	1µM*	nt	nt
COc1cc(C=O)ccc1OCCSc1ccc(C)cc1	?	2%	39*	46*
CCN1CCN(CCCNC(=O)Cn2nc(C)n3c(cc4c(OC)cccc43)c2=O)CC1	nt	-4%[46.1 µM]	nt	nt
CC(=O)c1cc(-c2ccc(F)cc2)n(CCC(=O)NCc2ccc(C)cc2)c1C	-2%[46.1 µM]	nt	nt	nt
O=C(Nc1ccc([N+](=O)[O-])cc1O)Nc1ccccc1Br	nt	nt	36*	61*
Cc1cc(NC(=O)Nc2ccc(N(C)C)cc2)c2cc(F)cc(F)c2n1	nt	nt	28*	34*
O=C(CNS(=O)(=O)c1cccc2nsnc12)NCc1ccc(Cl)cc1	-22%	-24%[46.1 µM]	-1	17
Cc1cc(OCC(=O)N(C)C2CCCCC2)ccc1Cl	?	?	25*	55
COC(=O)c1[nH]c(C)c(/C(O)=C2\C(=O)C(=O)N(CCN3CCOCC3)C2c2ccco2)c1C (configuration not stated)	-12%	0%	1	15
O=C(/C=C/NNC(=O)c1ccc(Cl)cc1)c1ccccc1	nt	nt	31*	47*
O=C(c1ccc(Cl)cc1)c1c[nH]c(C(=O)C(Cl)(Cl)Cl)c1	?	14%	-2	-8
COc1ccccc1NC(=O)C(C)OC(=O)CCSc1ccc(F)cc1 (configuration not stated)	?	-2%	nt	nt
CC(=O)NC(NC(=S)Nc1ccc(S(N)(=O)=O)cc1)C(Cl)(Cl)Cl (configuration not stated)	nt	nt	-2	16
COc1ccc(OC)c(NC(=O)C(=O)NNC(=O)C23CC4CC(CC(C4)C2)C3)c1	-25%	-26%[14.2 µM]	1	18
Cc1ccc(NC(=O)C(=O)Nc2ccccn2)cc1	2.9µM*	1.1µM*	38*	69*
NCCSC1CC(=O)N(c2ccc(F)cc2)C1=O (configuration not stated)	10%	-12%	8.3*	30
O=C(/C=C\Nc1ccccn1)c1ccccc1	2.5µM*	?	17	55*
Cc1nnc(NC(=O)c2ccccc2F)s1	6%	?	17*	36*
CN(C(=O)COC(=O)c1cccc(F)c1)c1ccccc1	?	27%[46.1 µM]	13*	14
SMILES	Lassa entry inh	MARV entry inh	CHX counter	Shiga toxin inh
O=C(NNC(=S)Nc1ccccc1)c1cccnc1	nt	nt	20*	28*
COc1cc(SC)ccc1C(=O)N(C)CC(=O)Nc1cccc2ccccc12	-12%	7%	nt	nt
O=C1NC(=O)C(=Cc2ccc(SC3CCCCC3)o2)C(=O)N1	-28%	15%	12	51*
Cc1ccc(C(=O)COC(=O)CCN2C(=O)C3C4C=CC(C5CC45)C3C2=O)cc1 (configuration not stated)	18%[46.1 µM]	12%[46.1 µM]	0	2
COc1ccc(NC(=O)c2[nH]c(C)c(C(C)=O)c2C)cc1Cl	?	?	60*	56
COc1cc2nc(Nc3cccc(C)c3)nc(N)c2cc1OC	3%[46.1 µM]	?	nt	nt
O=C(COC(=O)c1n[nH]c2ccccc12)Nc1ccc(S(=O)(=O)N2CCCC2)cc1	-25%	?	-3	-6
COc1cccc(C(C(=O)NC(C)(C)C)N(CCC(C)C)C(=O)CCC(=O)Nc2cc(C)on2)c1OC (configuration not stated)	-17%[46.1 µM]	8.9µM*	3	31
CC(C)N1CCN(Cc2coc3ccccc3c2=O)CC1CCO (configuration not stated)	22%	-2%[46.1 µM]	17*	24
COc1ccc(/C=N/Nc2nc(Nc3ccccc3)nc(N3CCCC3)n2)cc1	6%	5%[46.1 µM]	17	69
Cc1cc(C)nc(N/N=C/c2ccccc2OCc2ccccc2)n1	?	?	12*	33
COc1cc(C2C(C#N)=C(N)OC3=C2C(=O)CC(C)(C)C3)cc2c1OCO2 (configuration not stated)	?	-1%	nt	nt
O=C(CCSCCc1ccccn1)Nc1ccc(Cl)cn1	40%[14.3 µM]	-2%	5	-11
CC(C)c1ccc(Nc2cc(C(=O)NC3CCCCC3)c3ccccc3n2)cc1	12%[46.1 µM]	-27%[46.1 µM]	nt	nt
COc1ccc(C(=O)CSc2nnc(CNc3ccc(C)cc3C)n2Cc2ccco2)cc1	?	-40%	1	3
COc1ccc(C2/C(=C(\O)c3ccc4c(c3)OCCO4)C(=O)C(=O)N2CCCN(C)C)cc1 (configuration not stated)	18%	?	-8	-23
Cc1nc2sc(-c3ccccc3)cc2c(=O)n1/N=C/N(C)C	?	?	37*	72*
Fc1ccc(OCc2nnc(-c3ccccc3Br)o2)c(Cl)c1	13%	?	15*	109*
CCn1c(C)cc(C(=O)COC(=O)c2ccccc2[N+](=O)[O-])c1C	0.32µM*	?	nt	nt
COc1ccc(N2C(=O)NC(=O)C2=O)cc1	12%[46.1 µM]	-11%[46.1 µM]	40*	4
Cc1occc1C(=O)N/N=C/c1ccc(Cl)c([N+](=O)[O-])c1	-5%	4µM*	37*	56*
O=S(=O)(NCCc1cn2ccccc2n1)c1cccs1	nt	nt	20*	15
COc1ccc(CCNc2nc(SCc3ccccc3F)nc3ccccc23)cc1OC	8%[46.1 µM]	nt	nt	nt
Cc1ccc(C)c(CN2CCC(CNC(=O)Nc3ccc(Br)cc3F)CC2)c1	?	4.5µM*	5	-10
NS(=O)(=O)c1ccc(NC(=O)c2ccc(S(=O)(=O)N3CCc4ccccc43)cc2)cc1	nt	nt	7	3
SMILES	Lassa entry inh	MARV entry inh	CHX counter	Shiga toxin inh
COc1ccc(S(=O)(=O)N2CCCC(C(=O)NC3CC3)C2)cc1OC (configuration not stated)	2%	18%[46.1 µM]	nt	nt
N/C(=N\OC(=O)c1ccc2ccccc2c1)c1ccncc1	nt	nt	37*	117*
COc1cccc(/C=C/C(=O)Nc2ccccc2N2CCOCC2)c1	?	-10%	29*	44
O=C(NCc1ccc2c(c1)OCO2)c1c[nH]c2ccc(S(=O)(=O)N3CCOCC3)cc2c1=O	0.52µM*	-2%	-2	-33
O=S(=O)(NCc1cc(-c2ccccc2)no1)c1ccc(Cl)cc1	0%	7%	1	-13
CCCOc1ccc(C(=O)Nc2ccc(S(=O)(=O)NC3=NCCCCC3)cc2)cc1	-24%	?	nt	nt
O=C(Nc1cccc(-c2nnc(-c3ccccc3)o2)c1)C1CC1	-17%	?	27	28
CCOc1cc(C=O)ccc1OCCSc1ccc(C)cc1	?	24%	23	26
CCC(=O)c1ccc(/C=C/c2nc3ccccc3n2C)o1	?	?	30*	67*
O=C(COC(=O)c1n[nH]c2ccccc12)Nc1ccccc1	16%	?	39*	57*
